A number with no mark means an inactive call.
Assays:
Assay in all cases: log2 ratio of Biotin-Ahx-Ub-VS probe labelling (fragment/DMSO); higher = less target engagement (more negative = stronger competition), active = hit call of the paper (q ≤ 0.05, log2 ratio ≤ -1)
Settings in all cases: compound concentration: 200 uM; treatment time: 3 h
USP42 = target: T1, USP42 (UniProt Q9H9J4)
T1 sequence (whole entry): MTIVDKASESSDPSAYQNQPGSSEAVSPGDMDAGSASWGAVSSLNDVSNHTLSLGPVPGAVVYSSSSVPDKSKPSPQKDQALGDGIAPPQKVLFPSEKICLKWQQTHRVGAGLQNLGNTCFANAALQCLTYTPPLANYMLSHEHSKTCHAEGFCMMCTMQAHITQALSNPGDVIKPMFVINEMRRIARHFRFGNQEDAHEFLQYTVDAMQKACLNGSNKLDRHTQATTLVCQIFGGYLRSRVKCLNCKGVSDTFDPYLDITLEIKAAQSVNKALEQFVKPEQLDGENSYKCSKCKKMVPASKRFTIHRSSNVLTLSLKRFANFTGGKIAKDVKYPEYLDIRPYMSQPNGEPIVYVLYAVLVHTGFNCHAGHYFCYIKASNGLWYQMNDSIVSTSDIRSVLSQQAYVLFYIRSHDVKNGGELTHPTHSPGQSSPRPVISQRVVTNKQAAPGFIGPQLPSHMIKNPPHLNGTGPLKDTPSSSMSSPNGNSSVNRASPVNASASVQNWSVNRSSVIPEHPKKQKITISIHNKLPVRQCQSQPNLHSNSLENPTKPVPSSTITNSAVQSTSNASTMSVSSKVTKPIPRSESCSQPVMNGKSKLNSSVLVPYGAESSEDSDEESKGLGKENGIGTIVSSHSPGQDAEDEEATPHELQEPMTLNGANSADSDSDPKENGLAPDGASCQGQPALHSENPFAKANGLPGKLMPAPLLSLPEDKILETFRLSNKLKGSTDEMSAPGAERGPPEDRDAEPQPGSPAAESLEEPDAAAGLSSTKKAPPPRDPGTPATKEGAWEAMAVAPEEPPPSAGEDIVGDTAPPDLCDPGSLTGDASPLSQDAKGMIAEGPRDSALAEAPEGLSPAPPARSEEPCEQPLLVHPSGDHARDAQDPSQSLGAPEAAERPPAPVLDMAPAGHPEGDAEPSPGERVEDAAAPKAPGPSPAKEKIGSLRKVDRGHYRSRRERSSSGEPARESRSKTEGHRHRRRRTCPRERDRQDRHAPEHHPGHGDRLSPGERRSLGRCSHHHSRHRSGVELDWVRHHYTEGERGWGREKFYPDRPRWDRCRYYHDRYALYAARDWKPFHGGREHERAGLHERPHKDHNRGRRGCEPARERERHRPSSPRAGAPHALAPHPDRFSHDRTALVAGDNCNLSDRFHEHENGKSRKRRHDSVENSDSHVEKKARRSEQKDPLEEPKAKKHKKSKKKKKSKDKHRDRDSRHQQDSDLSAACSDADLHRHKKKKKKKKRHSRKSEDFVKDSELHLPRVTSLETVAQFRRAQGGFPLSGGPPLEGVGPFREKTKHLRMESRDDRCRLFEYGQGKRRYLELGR
How it was run: (§1)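 Values give the average log2 ratio of fragment to vehicle, assessed by unpaired t-test on global-median-normalised Spectronaut label-free quantities. Proteins needed ≥2 unique peptides. HEK293T lysate (495 µg per sample) was treated in triplicate with fragment at 200 µM or vehicle for 3 h and then with Biotin-Ahx-Ub-VS at 0.5 µM final for 1 h. Labelled DUBs were NeutrAvidin-enriched, digested and run by diaPASEF LC-MS/MS.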

USP46 = USP46 (UniProt P62068)
USP46, sequence (P62068 whole entry): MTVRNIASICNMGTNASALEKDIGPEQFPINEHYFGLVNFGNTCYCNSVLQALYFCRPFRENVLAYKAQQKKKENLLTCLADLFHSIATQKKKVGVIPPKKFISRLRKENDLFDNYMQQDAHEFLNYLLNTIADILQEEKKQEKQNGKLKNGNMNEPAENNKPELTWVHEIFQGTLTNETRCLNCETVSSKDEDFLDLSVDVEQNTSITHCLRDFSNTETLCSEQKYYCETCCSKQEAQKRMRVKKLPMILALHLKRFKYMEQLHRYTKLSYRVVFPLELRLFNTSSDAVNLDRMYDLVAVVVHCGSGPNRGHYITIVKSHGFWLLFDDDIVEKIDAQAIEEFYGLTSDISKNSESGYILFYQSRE
How it was run: as §1

USP47 = target: T2, USP47 (UniProt Q96K76)
T2 sequence (whole entry): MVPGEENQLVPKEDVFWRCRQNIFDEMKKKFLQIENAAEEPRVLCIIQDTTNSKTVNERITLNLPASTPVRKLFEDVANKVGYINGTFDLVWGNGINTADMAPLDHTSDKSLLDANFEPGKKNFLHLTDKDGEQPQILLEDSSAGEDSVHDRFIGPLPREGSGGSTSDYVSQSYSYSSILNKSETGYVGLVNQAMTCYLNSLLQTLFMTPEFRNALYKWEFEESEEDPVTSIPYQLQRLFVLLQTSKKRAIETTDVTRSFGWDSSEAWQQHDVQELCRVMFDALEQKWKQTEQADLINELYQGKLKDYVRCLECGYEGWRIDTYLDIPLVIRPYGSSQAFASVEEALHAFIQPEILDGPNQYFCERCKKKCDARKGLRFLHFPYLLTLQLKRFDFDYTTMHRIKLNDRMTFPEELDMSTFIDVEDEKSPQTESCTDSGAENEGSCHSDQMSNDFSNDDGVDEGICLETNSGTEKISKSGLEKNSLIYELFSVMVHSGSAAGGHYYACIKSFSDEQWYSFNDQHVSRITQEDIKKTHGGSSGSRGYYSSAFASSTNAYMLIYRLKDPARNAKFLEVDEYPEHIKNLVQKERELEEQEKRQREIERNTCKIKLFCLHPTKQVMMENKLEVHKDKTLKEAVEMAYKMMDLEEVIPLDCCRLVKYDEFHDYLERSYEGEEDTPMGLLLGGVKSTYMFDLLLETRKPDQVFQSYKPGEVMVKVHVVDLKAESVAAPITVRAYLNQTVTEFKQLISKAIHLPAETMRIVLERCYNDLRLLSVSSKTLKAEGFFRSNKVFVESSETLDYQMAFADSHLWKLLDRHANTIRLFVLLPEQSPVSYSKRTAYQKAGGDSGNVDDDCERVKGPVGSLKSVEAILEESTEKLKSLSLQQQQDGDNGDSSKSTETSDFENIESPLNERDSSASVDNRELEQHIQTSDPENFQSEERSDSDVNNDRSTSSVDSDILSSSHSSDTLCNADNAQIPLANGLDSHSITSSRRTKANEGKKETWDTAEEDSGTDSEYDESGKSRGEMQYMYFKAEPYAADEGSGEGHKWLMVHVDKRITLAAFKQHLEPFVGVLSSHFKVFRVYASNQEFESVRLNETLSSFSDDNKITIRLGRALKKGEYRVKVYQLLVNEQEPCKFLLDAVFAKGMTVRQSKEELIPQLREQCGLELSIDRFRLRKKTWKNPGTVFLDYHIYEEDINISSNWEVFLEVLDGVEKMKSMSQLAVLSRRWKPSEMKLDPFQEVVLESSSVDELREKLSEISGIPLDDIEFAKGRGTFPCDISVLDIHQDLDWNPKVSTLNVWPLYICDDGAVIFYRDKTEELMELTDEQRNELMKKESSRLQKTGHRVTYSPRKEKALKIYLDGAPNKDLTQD
How it was run: as §1

USP48 = target: T3, USP48 (UniProt Q86UV5)
T3 sequence (whole entry): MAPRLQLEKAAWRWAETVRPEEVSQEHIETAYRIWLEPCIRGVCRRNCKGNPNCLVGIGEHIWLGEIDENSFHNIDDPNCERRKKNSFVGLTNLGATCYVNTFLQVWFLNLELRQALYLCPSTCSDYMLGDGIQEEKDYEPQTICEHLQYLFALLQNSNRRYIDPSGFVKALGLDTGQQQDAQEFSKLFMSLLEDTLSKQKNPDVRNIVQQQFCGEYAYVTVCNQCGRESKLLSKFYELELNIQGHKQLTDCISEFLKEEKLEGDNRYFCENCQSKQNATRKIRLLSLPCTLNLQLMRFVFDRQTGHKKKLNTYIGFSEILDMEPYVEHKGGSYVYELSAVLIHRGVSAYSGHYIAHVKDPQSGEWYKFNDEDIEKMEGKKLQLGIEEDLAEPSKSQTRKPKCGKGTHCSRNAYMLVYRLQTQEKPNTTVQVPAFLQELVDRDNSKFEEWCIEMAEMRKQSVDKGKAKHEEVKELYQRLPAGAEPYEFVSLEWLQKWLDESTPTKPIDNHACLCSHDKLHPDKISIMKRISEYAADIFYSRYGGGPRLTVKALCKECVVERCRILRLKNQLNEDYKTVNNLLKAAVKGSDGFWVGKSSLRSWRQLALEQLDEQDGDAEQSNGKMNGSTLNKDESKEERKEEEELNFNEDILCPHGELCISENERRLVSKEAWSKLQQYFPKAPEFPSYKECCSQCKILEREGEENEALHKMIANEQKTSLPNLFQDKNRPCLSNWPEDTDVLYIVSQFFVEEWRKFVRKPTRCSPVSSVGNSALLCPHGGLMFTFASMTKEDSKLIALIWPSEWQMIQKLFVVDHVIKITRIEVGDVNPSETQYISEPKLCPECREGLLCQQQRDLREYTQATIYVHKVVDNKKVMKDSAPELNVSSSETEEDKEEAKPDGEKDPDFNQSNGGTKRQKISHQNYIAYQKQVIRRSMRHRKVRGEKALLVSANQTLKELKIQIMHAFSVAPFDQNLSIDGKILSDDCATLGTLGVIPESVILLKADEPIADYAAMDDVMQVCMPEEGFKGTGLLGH
How it was run: as §1

USP5 = target: T4, USP5 (UniProt P45974)
T4 sequence (whole entry): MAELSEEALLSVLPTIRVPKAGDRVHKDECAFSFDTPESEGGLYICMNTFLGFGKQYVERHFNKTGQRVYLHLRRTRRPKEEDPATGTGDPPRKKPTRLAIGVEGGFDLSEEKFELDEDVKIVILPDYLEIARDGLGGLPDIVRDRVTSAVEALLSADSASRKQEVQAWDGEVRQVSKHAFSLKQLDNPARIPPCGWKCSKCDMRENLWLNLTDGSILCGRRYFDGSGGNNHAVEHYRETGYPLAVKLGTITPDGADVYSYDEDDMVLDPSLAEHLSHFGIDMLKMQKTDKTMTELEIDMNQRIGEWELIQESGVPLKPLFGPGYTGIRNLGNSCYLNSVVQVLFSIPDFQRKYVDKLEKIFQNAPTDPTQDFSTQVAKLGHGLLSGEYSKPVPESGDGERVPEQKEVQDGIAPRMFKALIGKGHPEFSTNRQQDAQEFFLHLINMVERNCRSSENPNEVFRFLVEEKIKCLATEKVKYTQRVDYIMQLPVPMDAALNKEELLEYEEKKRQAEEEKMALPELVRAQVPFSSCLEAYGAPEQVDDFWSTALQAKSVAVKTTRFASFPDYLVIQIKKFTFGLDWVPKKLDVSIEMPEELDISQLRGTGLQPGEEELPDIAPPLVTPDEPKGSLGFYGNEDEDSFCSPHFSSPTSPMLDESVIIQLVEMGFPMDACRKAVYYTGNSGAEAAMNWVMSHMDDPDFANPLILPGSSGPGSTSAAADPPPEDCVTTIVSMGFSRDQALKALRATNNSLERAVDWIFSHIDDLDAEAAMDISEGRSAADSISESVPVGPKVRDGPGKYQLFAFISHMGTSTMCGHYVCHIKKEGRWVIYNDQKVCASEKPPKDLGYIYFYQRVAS
How it was run: as §1

USP54 = USP54 (UniProt Q70EL1)
USP54, sequence (Q70EL1 whole entry): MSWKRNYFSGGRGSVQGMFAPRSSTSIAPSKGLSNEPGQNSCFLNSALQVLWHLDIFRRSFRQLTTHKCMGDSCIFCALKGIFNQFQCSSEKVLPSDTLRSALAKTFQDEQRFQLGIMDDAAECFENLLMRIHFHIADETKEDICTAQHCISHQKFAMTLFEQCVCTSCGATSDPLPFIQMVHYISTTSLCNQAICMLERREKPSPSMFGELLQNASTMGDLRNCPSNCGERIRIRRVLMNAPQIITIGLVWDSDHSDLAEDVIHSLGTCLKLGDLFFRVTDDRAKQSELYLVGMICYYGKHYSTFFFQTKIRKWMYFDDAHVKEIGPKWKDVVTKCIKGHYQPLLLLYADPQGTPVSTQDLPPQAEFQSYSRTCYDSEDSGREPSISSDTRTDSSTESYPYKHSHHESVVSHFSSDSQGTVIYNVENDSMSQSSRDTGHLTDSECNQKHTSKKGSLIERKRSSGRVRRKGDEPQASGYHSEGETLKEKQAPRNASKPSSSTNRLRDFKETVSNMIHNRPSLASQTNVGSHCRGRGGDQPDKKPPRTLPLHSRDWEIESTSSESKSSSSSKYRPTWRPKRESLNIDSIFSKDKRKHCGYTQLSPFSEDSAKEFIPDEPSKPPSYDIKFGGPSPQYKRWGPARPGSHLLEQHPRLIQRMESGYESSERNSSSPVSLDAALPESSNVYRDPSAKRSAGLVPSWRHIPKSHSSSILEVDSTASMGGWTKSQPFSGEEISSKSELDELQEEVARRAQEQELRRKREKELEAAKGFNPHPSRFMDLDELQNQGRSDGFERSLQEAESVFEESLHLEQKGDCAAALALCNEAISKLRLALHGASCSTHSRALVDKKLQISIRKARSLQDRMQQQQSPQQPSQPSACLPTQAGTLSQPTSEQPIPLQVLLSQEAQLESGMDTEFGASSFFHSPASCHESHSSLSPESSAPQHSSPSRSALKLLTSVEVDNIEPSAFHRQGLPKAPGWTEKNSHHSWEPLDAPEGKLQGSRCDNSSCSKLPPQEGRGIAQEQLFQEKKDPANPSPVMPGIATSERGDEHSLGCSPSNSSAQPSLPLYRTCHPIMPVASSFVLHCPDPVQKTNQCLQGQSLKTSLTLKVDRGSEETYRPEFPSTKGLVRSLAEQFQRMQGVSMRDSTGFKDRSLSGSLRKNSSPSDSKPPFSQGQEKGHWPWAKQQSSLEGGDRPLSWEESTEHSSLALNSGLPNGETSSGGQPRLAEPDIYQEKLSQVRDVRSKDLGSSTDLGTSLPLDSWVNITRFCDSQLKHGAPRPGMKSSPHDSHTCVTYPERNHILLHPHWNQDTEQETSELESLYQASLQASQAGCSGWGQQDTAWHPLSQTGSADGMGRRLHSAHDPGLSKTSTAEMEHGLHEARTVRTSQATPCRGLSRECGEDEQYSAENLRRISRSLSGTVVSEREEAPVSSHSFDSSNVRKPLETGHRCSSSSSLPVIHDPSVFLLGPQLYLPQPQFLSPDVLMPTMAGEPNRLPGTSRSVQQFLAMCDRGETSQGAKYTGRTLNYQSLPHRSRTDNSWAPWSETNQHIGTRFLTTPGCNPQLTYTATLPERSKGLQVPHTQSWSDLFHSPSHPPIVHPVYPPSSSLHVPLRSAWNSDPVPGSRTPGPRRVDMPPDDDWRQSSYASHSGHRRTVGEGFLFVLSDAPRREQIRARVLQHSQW
How it was run: as §1

USP7 = USP7 (UniProt Q93009)
USP7, sequence (Q93009 whole entry, looked up): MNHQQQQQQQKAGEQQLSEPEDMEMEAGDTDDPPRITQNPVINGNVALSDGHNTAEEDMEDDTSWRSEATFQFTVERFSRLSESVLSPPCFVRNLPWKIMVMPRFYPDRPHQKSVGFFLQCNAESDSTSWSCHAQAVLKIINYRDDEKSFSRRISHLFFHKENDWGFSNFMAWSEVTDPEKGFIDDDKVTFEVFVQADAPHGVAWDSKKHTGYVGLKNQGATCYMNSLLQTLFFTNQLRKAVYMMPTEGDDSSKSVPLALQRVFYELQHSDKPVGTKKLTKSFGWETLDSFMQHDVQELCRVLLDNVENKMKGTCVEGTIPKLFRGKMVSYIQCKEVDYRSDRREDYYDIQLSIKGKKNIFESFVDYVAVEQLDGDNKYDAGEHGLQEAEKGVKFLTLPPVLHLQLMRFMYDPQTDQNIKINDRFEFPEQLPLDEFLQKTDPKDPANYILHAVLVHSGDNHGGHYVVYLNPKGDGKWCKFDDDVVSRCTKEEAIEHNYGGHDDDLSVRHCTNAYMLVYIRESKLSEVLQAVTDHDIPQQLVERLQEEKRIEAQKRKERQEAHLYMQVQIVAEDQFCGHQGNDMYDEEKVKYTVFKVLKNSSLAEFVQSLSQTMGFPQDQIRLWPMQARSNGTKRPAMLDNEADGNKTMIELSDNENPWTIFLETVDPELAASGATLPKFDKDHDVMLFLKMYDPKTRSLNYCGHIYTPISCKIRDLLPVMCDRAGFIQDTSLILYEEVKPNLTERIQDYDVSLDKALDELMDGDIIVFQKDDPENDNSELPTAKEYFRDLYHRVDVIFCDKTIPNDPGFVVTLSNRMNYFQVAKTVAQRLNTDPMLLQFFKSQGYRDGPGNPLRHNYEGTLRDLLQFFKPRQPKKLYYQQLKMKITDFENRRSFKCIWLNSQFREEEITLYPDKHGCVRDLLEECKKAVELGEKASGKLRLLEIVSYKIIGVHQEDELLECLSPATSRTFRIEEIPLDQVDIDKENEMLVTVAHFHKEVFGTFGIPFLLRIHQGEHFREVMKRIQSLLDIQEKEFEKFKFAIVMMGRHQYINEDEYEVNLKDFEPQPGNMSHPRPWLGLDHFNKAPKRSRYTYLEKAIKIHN
How it was run: as §1

USP8 = target: T5, USP8 (UniProt P40818)
T5 sequence (whole entry): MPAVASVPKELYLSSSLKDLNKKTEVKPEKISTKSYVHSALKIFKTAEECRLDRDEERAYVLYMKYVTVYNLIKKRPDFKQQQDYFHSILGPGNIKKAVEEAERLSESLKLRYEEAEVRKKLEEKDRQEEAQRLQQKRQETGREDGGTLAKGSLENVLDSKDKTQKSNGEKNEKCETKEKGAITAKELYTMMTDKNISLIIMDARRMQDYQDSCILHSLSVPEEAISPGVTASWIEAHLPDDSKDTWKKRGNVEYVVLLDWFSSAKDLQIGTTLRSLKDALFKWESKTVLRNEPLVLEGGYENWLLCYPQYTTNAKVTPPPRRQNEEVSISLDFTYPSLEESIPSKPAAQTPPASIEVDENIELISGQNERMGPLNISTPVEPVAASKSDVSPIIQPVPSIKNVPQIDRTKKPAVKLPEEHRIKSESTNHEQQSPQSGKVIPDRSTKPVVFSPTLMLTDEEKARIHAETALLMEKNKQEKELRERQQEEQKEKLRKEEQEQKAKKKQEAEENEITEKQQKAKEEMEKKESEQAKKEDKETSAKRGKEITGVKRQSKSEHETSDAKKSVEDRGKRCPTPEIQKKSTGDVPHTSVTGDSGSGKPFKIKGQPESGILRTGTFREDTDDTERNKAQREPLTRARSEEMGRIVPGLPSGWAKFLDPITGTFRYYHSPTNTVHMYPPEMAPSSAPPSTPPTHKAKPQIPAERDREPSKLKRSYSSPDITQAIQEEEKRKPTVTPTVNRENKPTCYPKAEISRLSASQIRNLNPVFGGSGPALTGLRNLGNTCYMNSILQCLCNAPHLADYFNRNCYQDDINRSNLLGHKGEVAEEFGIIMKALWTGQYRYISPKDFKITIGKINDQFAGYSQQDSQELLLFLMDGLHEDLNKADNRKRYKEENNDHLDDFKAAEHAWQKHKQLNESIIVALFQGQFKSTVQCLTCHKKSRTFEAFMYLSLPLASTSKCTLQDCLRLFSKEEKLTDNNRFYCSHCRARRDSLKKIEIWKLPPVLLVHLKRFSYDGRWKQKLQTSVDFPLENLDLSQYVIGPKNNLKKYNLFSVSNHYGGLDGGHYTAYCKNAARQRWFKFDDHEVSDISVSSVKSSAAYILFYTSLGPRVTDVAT
How it was run: as §1

USP9X = USP9X (UniProt Q93008)
How it was run: as §1

UniProt O00487 = target: UniProt O00487
UniProt O00487, sequence (O00487 whole entry): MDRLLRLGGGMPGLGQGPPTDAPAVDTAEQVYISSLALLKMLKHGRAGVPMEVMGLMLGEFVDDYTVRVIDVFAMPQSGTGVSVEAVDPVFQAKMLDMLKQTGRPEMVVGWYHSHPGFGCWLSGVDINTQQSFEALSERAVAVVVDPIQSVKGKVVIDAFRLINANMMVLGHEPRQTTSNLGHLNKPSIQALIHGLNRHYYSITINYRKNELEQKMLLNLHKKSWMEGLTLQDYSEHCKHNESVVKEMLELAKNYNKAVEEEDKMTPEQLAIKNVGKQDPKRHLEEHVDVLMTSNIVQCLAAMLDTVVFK
How it was run: as §1

Row | Structure (SMILES) | log2 ratio of Biotin-Ahx-Ub-VS probe labelling (USP42) | log2 ratio of Biotin-Ahx-Ub-VS probe labelling (USP46) | log2 ratio of Biotin-Ahx-Ub-VS probe labelling (USP47) | log2 ratio of Biotin-Ahx-Ub-VS probe labelling (USP48) | log2 ratio of Biotin-Ahx-Ub-VS probe labelling (USP5) | log2 ratio of Biotin-Ahx-Ub-VS probe labelling (USP54) | log2 ratio of Biotin-Ahx-Ub-VS probe labelling (USP7) | log2 ratio of Biotin-Ahx-Ub-VS probe labelling (USP8) | log2 ratio of Biotin-Ahx-Ub-VS probe labelling (USP9X) | log2 ratio of Biotin-Ahx-Ub-VS probe labelling (UniProt O00487)
1 | O=C(CCl)N1CCOCCC1c1ccccc1 (stereo not given) | 0.345 | -0.0581 | -0.596 | 0.0099 | 0.135 | 0.504 | -0.526 | -0.109 | -0.168 | -0.00106
2 | COc1ccc(C2CCCN2C(=O)CCl)c(OC)c1 (stereo not given) | 0.426 | -0.295 | -0.378 | -0.744 | 0.0602 | 0.223 | -1.23 (active) | -0.00675 | -0.271 | -0.0639
3 | O=C(CCl)N[C@H]1CCS(=O)(=O)c2ccccc21 | 0.186 | 0.0271 | -0.0612 | -0.022 | -0.472 | -0.274 | -0.346 | -0.0621 | -0.14 | -0.0201
4 | CCN(C(=O)CCl)C1CCS(=O)(=O)C1 (stereo not given) | 0.372 | -0.128 | 0.027 | -0.155 | 0.158 | -0.012 | -0.288 | 0.0171 | -0.112 | 0.0162
